± gives the standard deviation.
Columns and labels:
Conditions in all cases: modulator concentration 10 µM
[1] = tested on: RAW-Dual (murine macrophage reporter line); experiment: NF-kB reporter (SEAP) activity fold change vs agonist alone; higher = enhanced NF-kB activity
How it was run: (§1)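 Compound reached 10 μM final in each well by pin transfer, onto RAW-Dual murine macrophage reporter cells seeded at 50 000 per well in 384-well plates. After 1 hour at 37 °C, the cells were stimulated overnight with a PRR agonist. SEAP in the supernatant was read with QUANTI-Blue at 620 nm absorbance for NF-κB, and Lucia luciferase was read with QUANTI-Luc luminescence for IRF. Each signal was turned into fold change against the mean agonist-only control on the same plate, and two replicate plates were averaged with propagated errors.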

[2] = tested on: RAW-Dual (murine macrophage reporter line); experiment: IRF reporter (Lucia luciferase) activity fold change vs agonist alone; higher = enhanced IRF activity
How it was run: as §1

[3] = tested on: RAW-Dual (murine macrophage reporter line); experiment: viability score (confluency relative to resting cells, overnight) (fraction); higher = more viable, active = viable (0.7 or more)
How it was run: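 Confluency was the readout: RAW-Dual macrophages were imaged with IncuCyte after an overnight exposure to compound at 10 μM final. IncuCyte software produced two masks over all imaged wells. The viability score expresses confluency against resting cells, and both masks had to exceed 70% of resting cells for a compound to meet the cutoff.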

[4] = agonist: CpG ODN 1826 0.5 ug/mL

Row | Compound | NF-kB reporter [1, 4] | NF-kB reporter ([1]; agonist: LPS 0.1 ug/mL) | NF-kB reporter ([1]; agonist: MPLA […]) | IRF reporter ([2]; agonist: 3'3'-cGAMP 10 ug/mL) | IRF reporter ([2]; agonist: LPS 0.1 ug/mL) | IRF reporter ([2]; agonist: MPLA […]) | viability score [3]
1 | COc1ccc(OC)c(CN2CCCC(O)C2)c1 (stereo unspecified) | 1.19 ± 0.075 | 1.01 ± 0.081 | 0.942 ± 0.027 | 0.963 ± 0.055 | 1.07 ± 0.061 | 1.06 ± 0.1 | 1 (active)
2 | NCC1OC(OC2C(CO)OC(OC3C(O)C(N)CC(N)C3OC3OC(CN)C(O)C(O)C3N)C2O)C(N)C(O)C1O.O=S(=O)(O)O (stereo unspecified) | 1.21 ± 0.096 | 1.01 ± 0.074 | 1.13 ± 0.12 | 0.993 ± 0.031 | 1.22 ± 0.12 | 1.29 ± 0.18 | 1.02 (active)
3 | COc1ccc(-c2cc3nc(C)cc(NCCN4CCOCC4)n3n2)cc1OC | 1.11 ± 0.086 | 0.962 ± 0.076 | 0.976 ± 0.026 | 1.06 ± 0.13 | 0.998 ± 0.12 | 1.05 ± 0.22 | 0.997 (active)
4 | CC(=O)O.NCc1ccc(S(N)(=O)=O)cc1 | 1 ± 0.1 | 1.01 ± 0.052 | 0.992 ± 0.058 | 0.914 ± 0.065 | 0.96 ± 0.12 | 1.02 ± 0.092 | 1.01 (active)
5 | COC(=O)C1=COC(OC2OC(CO)C(O)C(O)C2O)C2C1CC(O)C2C (stereo unspecified) | 1.04 ± 0.081 | 0.974 ± 0.099 | 0.994 ± 0.033 | 0.976 ± 0.063 | 0.946 ± 0.13 | 0.951 ± 0.24 | 0.998 (active)
6 | O=S(=O)(Nc1nc2ccccc2nc1Nc1ccc2c(c1)OCCO2)c1cccs1 | 0.985 ± 0.078 | 1.02 ± 0.065 | 1.13 ± 0.1 | 0.85 ± 0.028 | 1.29 ± 0.2 | 1.05 ± 0.098 | 0.99 (active)
7 | CC1CCc2nnc(OCC3CCCN3C)cc2C1 (stereo unspecified) | 0.837 ± 0.051 | 0.793 ± 0.11 | 0.99 ± 0.059 | 0.972 ± 0.061 | 1.19 ± 0.25 | 1.22 ± 0.48 | 0.996 (active)
8 | CCOC(=O)C1=C(C)NC(C)=C(C(=O)OCC)C1c1cccs1 | 0.836 ± 0.23 | 0.998 ± 0.089 | 0.965 ± 0.12 | 0.929 ± 0.071 | 1.09 ± 0.3 | 1.08 ± 0.25 | 0.978 (active)
9 | O=C(/C=C/c1cccc(S(=O)(=O)Nc2ccccc2)c1)NO | 2.21 ± 0.11 | 1.73 ± 0.14 | 2.67 ± 0.12 | 0.0696 ± 0.0082 | 0.285 ± 0.017 | 0.404 ± 0.12 | 0.0713 (inactive)
10 | CC(C(=O)O)c1ccc2c(c1)[nH]c1ccc(Cl)cc12 (stereo unspecified) | 0.96 ± 0.15 | 1.13 ± 0.24 | 0.879 ± 0.064 | 0.937 ± 0.054 | 1.19 ± 0.2 | 1.05 ± 0.16 | 1 (active)
11 | O=C(NN=Cc1ccc([N+](=O)[O-])s1)c1ccc(Br)cc1 | 0.968 ± 0.083 | 0.858 ± 0.082 | 0.96 ± 0.09 | 0.395 ± 0.068 | 1.18 ± 0.2 | 1.14 ± 0.28 | 0.996 (active)
12 | O=c1[nH]nc(Br)c(=O)[nH]1 | 1.04 ± 0.082 | 1.1 ± 0.09 | 0.969 ± 0.04 | 0.993 ± 0.11 | 1.03 ± 0.057 | 1.02 ± 0.086 | 0.992 (active)
13 | CCC[C@@H]1C[C@@H](C(=O)N[C@@H]([C@H]2O[C@H](SC)[C@H](OP(=O)(O)O)[C@@H](O)[C@H]2O)[C@H](C)Cl)N(C)C1 | 0.953 ± 0.08 | 0.954 ± 0.059 | 0.952 ± 0.043 | 0.972 ± 0.073 | 1.01 ± 0.09 | 1.15 ± 0.092 | 1 (active)

Source: the supplement of paper PMC10646978
